# The entries come from a sample that favours hits as a whole.
# CtBP-E1A blk – CtBP/E1A binding inhibition. activity change, % (no concentration beside the values). 340,000 compounds, 0.49% hits. AlphaScreen GST-E1A/His-CtBP binding, 1536-well; hits give low values; in the data active = activity change below about -65%; inconclusive = mostly about -30% to -63%
#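 AlphaScreen with 125 nM GST-E1A and 125 nM His-CtBP (5X stocks) in Tris pH 8.0, 300 mM NaCl, BSA, Tween 20, TCEP. Compounds preincubated 2 h at 37 deg C, then glutathione donor/nickel acceptor beads added for 1 h at 37 deg C in dark.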
# Apoferritin bind – candidate novel general anesthetic via apoferritin binding | P02791 | Potency, µM (highest dose often 77.5 µM), without a hit: at the highest dose activity change, negative = displacement, actives largely listed as inhibitors | apoferritin/1-aminoanthracene competitive binding, fluorescence | 350,000 compounds, 0.074% hits; also: potency is read from the fitted curve at half-maximal effect; nearly all actives have a fitted effect of over 20% in size
# Target sequence (P02791 2-175 limits assumed): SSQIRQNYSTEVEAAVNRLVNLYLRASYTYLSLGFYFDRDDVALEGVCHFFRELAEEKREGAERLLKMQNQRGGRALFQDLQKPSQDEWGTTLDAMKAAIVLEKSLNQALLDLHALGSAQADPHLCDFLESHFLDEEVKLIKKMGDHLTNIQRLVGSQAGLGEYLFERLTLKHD
#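 Horse-spleen apoferritin (10 uM) was mixed with 50% saturated 1-aminoanthracene in PBS, exposed to compounds for 10 min at room temperature, and read for fluorescence (ex 380 nm, em 535 nm). Competitive displacement was fitted with a four-parameter Hill equation.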
# Eya2 inh – Eya2 (human) phosphatase inhibition; Potency, µM (highest dose often 76.9 µM), without a hit: top-dose activity, negative = inhibition, usual class: inhibitors; AID 488837; 330,000 compounds, 0.006% hits; O00167; recombinant Eya2, OMFP fluorescence dephosphorylation (OMFP is methylfluorescein phosphate); also: potency is read from the fitted curve at half-maximal effect
#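 Eya2 protein (added as 0.2 uM solution) was preincubated with compound for 10 min at ambient temperature in 50 mM HEPES pH 7.5, 50 mM NaCl, 5 uM MgCl2, 0.05% BSA, 1 mM DTT. OMFP (added at 50 uM) then reacted 10 min; fluorescence read at 485/525 nm.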
# GALK inh – blocks human galactokinase activity; P51570; Purified GALK, Kinase-Glo residual ATP luminescence; Potency, µM (titrated, usually from 57.5 µM), inactives show at the top dose activity change, negative = inhibition, most hits filed as inhibitors; 270,000 compounds, 0.007% hits; AID 1868; also: potency is read from the fitted curve at half-maximal effect
#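 The enzyme phosphorylates galactose (100 uM) using ATP (35 uM); inhibition is detected as higher residual ATP, quantified by bioluminescence after 1 h reaction at room temperature, pH 8.0.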
# Six1-Eya2 blk – blocks human Six1 binding to Eya2 | Q15475+O00167 | AlphaScreen GST-Six1/His-Eya2 binding, biochemical; hits give low values | activity change, % (no concentration beside the values) | 360,000 compounds, 0.56% hits; in the data active = activity change below about -65%; inconclusive = mostly about -30% to -63%
#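 GST-Six1 + His-Eya2 (5X stock: 250/500 nM); Tris pH 8.0, 300 mM NaCl, 0.05% BSA, 0.02% Tween 20; GSH donor/Ni acceptor beads; 1 h 37 °C dark; AlphaScreen readout.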
# KDM4E inh – blocks human JMJD2E demethylase activity | B2RXH2 | JMJD2E catalytic domain, FDH-coupled NADH fluorescence (FDH is formaldehyde dehydrogenase) | Potency, µM (doses to about 57.1 µM), for the others: at the highest dose activity change, negative = inhibition, actives largely listed as inhibitors | 230,000 compounds, 1.6% hits | AID 2147; active = well fitted inhibition curve with a large enough effect, not every such curve was filed as active; inconclusive = small, poorly fitted or top-dose-only effect, or another doubt; inactive = no such curve, though single readings can be large or run the other way;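 also: potency is read from the fitted curve at half-maximal effect; 0% = wells with enzyme and -100% = buffer wells without enzyme; nearly all actives have a fitted effect of over 50% in size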
# Target sequence (B2RXH2 1-337 limits assumed): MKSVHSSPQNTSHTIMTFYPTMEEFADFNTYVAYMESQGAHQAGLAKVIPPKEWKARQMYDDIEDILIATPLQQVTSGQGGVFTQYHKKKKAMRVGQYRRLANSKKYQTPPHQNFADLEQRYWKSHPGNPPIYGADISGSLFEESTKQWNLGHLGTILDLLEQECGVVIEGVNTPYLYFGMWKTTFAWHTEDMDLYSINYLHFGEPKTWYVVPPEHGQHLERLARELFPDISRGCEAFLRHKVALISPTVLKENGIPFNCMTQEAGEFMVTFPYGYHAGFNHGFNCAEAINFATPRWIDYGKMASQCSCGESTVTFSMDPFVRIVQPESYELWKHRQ
# Numbers without * were called inactive; ? = inconclusive; · = no result given; ! = repeats disagree. Unless noted, calls follow the shape of the dose curve; as a rule, active = well fitted curve in the direction sought with a large enough effect; inconclusive = small, poorly fitted or top-dose-only effect, or another doubt; inactive = no such curve, though single readings can be large; an effect the other way counts as inactive or inconclusive. Unless noted, % is scaled to controls: 0 for no effect and ±100 for the full control effect.
SMILES,CtBP-E1A blk,Apoferritin bind,Eya2 inh,GALK inh,Six1-Eya2 blk,KDM4E inh
CSCC[C@H](NC(=O)[C@@H]1CCCN1C(=O)CNC(=O)[C@H](CCCCN)NC(=O)[C@H](Cc1cnc[nH]1)NC(=O)[C@H](CO)NC(=O)[C@H](CC(C)C)NC(=O)[C@H](CCCNC(=N)N)NC(=O)[C@@H]1CCCN1C(=O)[C@H](CCCNC(=N)N)NC(=O)[C@H](CCC(N)=O)NC(=O)[C@H](CCCNC(=N)N)NC(=O)[C@H](CCCNC(=N)N)NC(=O)[C@H](Cc1ccccc1)NC(=O)[C@@H](N)CCCCN)C(=O)N1CCC[C@H]1C(=O)N[C@@H](Cc1ccccc1)C(=O)O,·,4.3%,·,·,·,·
COC(=O)/C=C\c1cc(O)ccc1O,·,·,·,·,·,31.6µM*
COc1ccc(CCNC(=O)C(=O)Nc2nccs2)cc1OC,2.2,7.6%,3.8%,-1.6%,-0.7,?
O=C(Oc1cccc2cccnc12)c1ccccc1,·,-14.1%,·,·,·,·
COc1ccc(-c2csc(NC(=O)Cc3cccc4ccccc34)c2C(=O)O)cc1,-67.1*,-5.3%,-3.1%,1.9%,-67.4*,-16.5%
Cc1ccc(C)n1-c1sccc1C(=O)O,-6.1,8.9%,-0.7%,-2.6%,-67.9*,3.9%
O=C(O)c1cccc(-n2cccc2/C=C2/NC(=O)N(c3ccc(Cl)cc3)C2=O)c1,?,-8.1%,13.6%,1.6%,-76.5*,?
Cc1cccc(N2CCN(c3cc(C)nc4c(-c5ccc(Cl)cc5)c(C)nn34)CC2C)c1 (stereo not given),·,0.7%,·,·,·,·
CSCC[C@H](NC(=O)[C@H](CC(C)C)NC(=O)[C@@H]1CCCN1C(=O)[C@H](Cc1ccccc1)NC(=O)[C@H](Cc1ccccc1)NC(=O)[C@H](CCC(N)=O)NC(=O)[C@H](CCC(N)=O)NC(=O)[C@@H]1CCCN1C(=O)[C@H](CCCCN)NC(=O)[C@@H]1CCCN1C(=O)[C@@H](N)CCCN=C(N)N)C(N)=O,·,2.3%,·,·,·,·
CSCC[C@H](NC(=O)OC(C)(C)C)C(=O)N/N=C/c1cccc2cccnc12,-74.7*,-7.6%,-9.6%,0.4%,?,?
CCOC(=O)N1CCN(C(=O)CSCC(=O)Nc2nc(-c3ccc(OC)cc3)cs2)CC1,-17.9,-11.4%,12.9%,-0.9%,-14.3,-4.0%
CC1=CC2(O)OCCN(CCO)C2=CC1=O (stereo not given),-7.8,-10.3%,-3.9%,-0.9%,-1.8,25.1µM*
COc1ccc(NC(=O)CSc2nnc(-c3ccc(OC)cc3)s2)cc1,·,3.7%,·,·,·,·
Cc1ccc(-c2c3c([nH]c(=S)c2C#N)CCCC3)o1,-23.3,-18.6%,13.9%,5.3%,-20.4,28.2µM*
Cc1ccc(-c2ccc(=O)n(Cc3c(F)cccc3Cl)n2)cc1,0.2,-0.3%,-21.5%,·,-6.4,·
N[C@H](C(=O)O)c1cccc(O)c1,·,13.8%,·,·,·,22.4µM*
O=C(NCCCO)c1ccc2nc(-c3ccco3)c(-c3ccco3)nc2c1,-15.8,129.2%,-3.6%,-2.0%,?,12.6µM*
CCCCNc1c([N+](=O)[O-])cc(C)cc1[N+](=O)[O-],-24.9,?,-7.7%,1.1%,-66.9*,0.8%
COc1cc(CNC(=O)c2ccc3nc(Cc4ccccc4)oc3c2)cc(OC)c1OC,·,97.4%,·,·,·,·
CC(=O)C1=C(c2ccccc2)N(C(C)=O)n2c(nnc2C2CCCCC2)S1,·,-6.3%,·,·,·,·
CCOc1ccccc1C(=O)N/N=C/c1cccc2cccnc12,?,-21.4%,-2.7%,-3.2%,?,-25.4%
C(=N\Nc1nn2cnnc2c2ccccc12)/c1ccco1,-3.1,0.8%,-5.9%,0.1%,-71.6*,-21.6%
COCc1cc(C)nc(SCC(=O)c2ccc(O)c(O)c2)c1C#N,-9.6,-2.8%,-21.7%,1.9%,-11.8,28.2µM*
COc1ccccc1/C=C/C(=O)NCC(=O)N/N=C/c1ccccc1,-11.2,?,-8.0%,3.5%,4.1,?
Oc1ccc(C=NNC(=S)Nc2cccnc2)nc1,-6.1,·,·,·,-96.8*,·
SMILES,CtBP-E1A blk,Apoferritin bind,Eya2 inh,GALK inh,Six1-Eya2 blk,KDM4E inh
COC(=O)c1ccc(/C=C/C(=O)OCC(=O)Nc2sccc2C(N)=O)cc1,-69.4*,·,-0.2%,·,?,·
O=C(O)CNC(=O)CC1S/C(=N/N=C2\CSC(=O)N2)NC1=O (stereo not given),·,1.3%,-28.2%,-1.5%,-92.5*,5.5%
Cc1ccc(Nc2nc(-c3c(C)nc4ncccn34)cs2)cc1,-90.1*,-14.5%,-9.0%,0.9%,-74.6*,?
NC(CO)c1csc(Nc2ccc(C(F)(F)F)cn2)n1 (stereo not given),-73.8*,·,·,·,?,·
O=C(N[C@@H]1CC[C@@H](CCn2cc(-c3ccccc3)nn2)O[C@@H]1CO)c1cnccn1,4.2,·,·,·,4.8,·
COc1ccc2c(=O)c3ccccc3oc2c1,7.8,-9.4%,7.1%,·,0.0,·
NC(c1csc(Nc2cnccn2)n1)C1CCCCC1 (stereo not given),-70.4*,·,·,·,-26.5,·

# Bioassay records: PubChem, National Center for Advancing Translational Sciences (NCATS)
